# In the supplement of paper PMC6555819:
# Legend:
# Experiment in all cases: PBM binding z-score (relative to random genomic background probes); higher = stronger binding; sequences stand for … in GC…GCGATTGACAGCGTAGAATGAAGG
# [1] = system: RARb homodimer (NR concentration 270 nM)
# Method in brief: (§1)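 Custom Agilent 4×180K protein-binding microarrays carried double-stranded probes. Their 34-nt variable regions held direct-repeat seeds, single-nucleotide variants, half-site ablations and random human genomic background sequences. Arrays were incubated 1 h with ligand-free nuclear receptor dimers in PBS pH 7.4, 2% milk, 0.02% Triton X-100, 1 mM DTT, 0.2 mg/mL BSA and 0.4 mg/ml salmon testes DNA. Antibodies against each partner (one per run) detected binding, and scanned fluorescence was regression-normalized. Binding z-scores use random background probes as reference.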
# [2] = system: RARg:RXRa (NR concentration 270 nM, RXRa partner concentration 90 nM)
# Method in brief: as §1
# [3] = system: RARg homodimer (NR concentration 270 nM)
# Method in brief: as §1
# [4] = system: RXRa DBDmut IVT, anti-RXR (DBD mutation: RXRa K156A/R161A, NR concentration 90 nM)
# Method in brief: as §1
# [5] = system: RXRa homodimer (NR concentration 180 nM)
# Method in brief: as §1
# [6] = system: THRa:RXRa (NR concentration 90 nM, RXRa partner concentration 90 nM)
# Method in brief: as §1
# [7] = system: THRa homodimer (NR concentration 90 nM)
# Method in brief: as §1
# [8] = system: VDR:RXRa (NR concentration 270 nM, RXRa partner concentration 90 nM)
# Method in brief: as §1
# [9] = system: VDR homodimer (NR concentration 270 nM)
# Method in brief: as §1
Sequence,PBM binding z-score [1],PBM binding z-score [2],PBM binding z-score [3],PBM binding z-score [4],PBM binding z-score [5],PBM binding z-score [6],PBM binding z-score [7],PBM binding z-score [8],PBM binding z-score [9]
GCTAGCACGCCATTTGGGTCACTCAATGACGGGC,1.32,0.76,0.779,-0.343,0.832,1.5,0.413,-0.0776,-0.357
CGAACTAGGTCAGAACATGACAGTGAAGGATGAT,1.74,2.34,2.89,0.671,1.33,1.24,0.0482,0.229,0.133
CCTTACGGGTCACTCCAGGTTGTAGCATCGGAGT,2.84,4.14,3.94,1.67,4.11,4.56,0.074,3.62,1.05
CGTCCAAGGTCAATGCTAGGTCAGTGAGAGCATT,5.01,7.45,6.65,3.53,5.06,4.37,2.87,5.11,3.36
AAATGTAGGTTATCGGGTCATTCAGTTTGCGCAT,3.09,3.27,2.33,1.88,3.42,3.41,2.84,,4
AACTCTAGGTAACCAAGTTCAGTGAATGCCGAAC,0.982,0.219,0.32,0.853,0.269,1.34,0.572,3.64,2.11
TCTCGGAGGACACGGAAGGTCAGAGCTCGACATC,3.98,3.49,4.48,0.816,2.31,3.45,1.37,1.97,1.01
ATCTCTAGTTAAAGATAGTTCAGTGAATGCAAAT,1.14,0.636,0.66,0.396,0.579,0.486,0.212,,0.858
CCTACCAGGCCAGGGTCACTCAAGCATTTCGCTT,2.84,3.13,2.44,-0.231,3.18,2.98,1.56,2.7,1.29
ATATGTAGGTTAAGGGTCACTCAGGTTGGTTCGC,4.35,4.99,4,1.82,6.33,3.59,2.01,5.43,3.47
ACTAGCAGGCCAAGGGTCAGTCAAGATTAGTCCG,3.52,3.02,2.76,0.119,2.52,1.75,-0.147,1.12,0.29
CCTGCAAGGTCAATGGTCAGCTAAAGCAGCTCGC,3.65,5.83,5.9,3.75,5.35,3.77,1.8,3.76,2.45
CCGACGGGGGCATAAGGTTACCATAAGCCAGCCC,2.78,4.76,3.14,2.15,3.62,3.58,1.76,3.5,2.1
TCTCGGAGGACACGAAGGGCAGAGCTTTCCAGAG,1.42,0.796,1.71,0.216,-0.0528,1.33,0.123,0.0136,-0.0061
CCTTACCGGTCACTCCAGGTTATAGCATCGGAGT,2.64,2.41,3.52,0.359,0.865,3.88,1.32,,0.951
CCTACTGGACCATTCAGAGGTCATTGATCATATG,4.13,3.53,2.94,1.51,3.99,3.04,2.32,3.95,4
ACTAGTTGGTGAGCTGAGGTCACACACAATTCGG,3.86,3.85,3.11,0.874,4.01,4.44,5.07,3.55,3.31

Sequence,PBM binding z-score [1],PBM binding z-score [2],PBM binding z-score [3],PBM binding z-score [4],PBM binding z-score [5],PBM binding z-score [6],PBM binding z-score [7],PBM binding z-score [8],PBM binding z-score [9]
ATATGTAGGTTATCGGGTCATTAAGTTTGCGCAT,3.05,3.13,2.3,1.7,3.23,3.25,2.55,6.04,4.46
CCTTACGGGTCACTGACAGGTTATGGCATTTGGA,3.41,5.79,4.82,1.85,5.22,2.9,0.174,3.75,0.887
CAGCCTAGGTCAGGGCCAGCATAGGAGGAACGTT,2.41,2.93,3.78,-0.352,1.57,1.95,0.423,0.0584,-0.327
AAATGTAGGTTAGCTGGGGTCATTCAGACTAGGC,3.76,4.06,2.95,1.87,5.4,5.36,3.23,6.03,5.33
ACTATTAGTTGAGACGAGGGCAAACGATAGGTTG,0.968,0.74,0.778,0.626,0.323,2.42,0.104,0.775,1.39
TGGCCTAGGTCATTGGGCCAGTATAGTACGCATC,2.71,3.81,4.21,0.818,2.68,2.71,0.295,1.87,0.451
TCTTGTAGATCAAGCAGGTTAAGAACGCCTGAGT,0.231,0.0271,-0.224,0.465,0.465,0.437,-0.161,,0.189
AGAATGAGGCTACCAAAGATCAGGGAAACGCTTG,-0.364,0.21,0.34,-0.268,0.156,0.463,-0.609,-0.544,-0.541
TCTAGTTGGTCACGGAGGTCACACACGACGGGTA,4.44,4.66,4.79,0.886,4.58,3.61,2.53,5.62,3.25
TCTGCTAGGTCAGTTGGTCAGGTAACGAGCTGCC,2.67,2.55,3.52,0.427,0.908,1.95,0.951,-0.0561,-0.545
TGAATGAGGTTTTAAGATCAGGGAACGTTGCAAA,-0.344,-0.157,-0.0698,-0.731,-0.145,0.308,-0.308,-0.241,-0.172
CGAACTAGGTGATCCAGGACAGTGAATACATTGA,0.12,0.151,0.467,0.07,0.363,1.38,0.934,0.541,0.0681
GATACAGGGTCAAGGCCAGCGTACGCGTATTGAT,3.63,5.27,4.55,2.14,5.61,3.53,1.43,3.89,1.31
TCTCGGAGGACACGATGGTCAGAGCTTTCCAGAG,0.682,0.274,1.24,0.266,0.00404,1.05,0.363,,-0.307
TCAAATAGGTAAATGCTAGGTGAAAGTCCGATCT,0.514,0.401,0.304,1.84,1.06,1.38,0.625,,0.251
TCAAGCAGGCCAGAGGGTCACTCAAGAGGTACGG,2.73,2.61,2.21,0.592,2.67,1.68,-0.21,,0.557
TGTCAAAGTTCAAAGGCAACGTAAGTATCCACAC,3.66,5.59,5.84,4.29,5.06,2.12,-0.708,,4.02
